# From PubChem
# HCV NS3h FP = blocks HCV NS3 helicase binding to DNA; inhibition, % at 100 µM; hit rate 1.6% among 16,000; AID 687043; NS3h Cy5-dT15 DNA binding, fluorescence polarization;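 active means inhibition above the average over every tested compound plus 3 SD, cut at about 40% in these data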
# Cy5 interf NS3h = Cy5 fluorescence interference, HCV helicase counter-screen | Cy5-dT15 DNA with NS3h; actives lie on both sides; signal over control mean, under 1 quenches | fluorescence interference ratio at 100 µM | hit rate 6% among 16,000;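 active means compound fluorescence over control fluorescence at most 0.8, a quencher, or at least a set upper limit, an enhancer; inactive means ratio between 0.8 and the set upper limit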
# NS3h confirm = confirmation of hepatitis C virus NS3 helicase inhibitors; shares compounds with HCV NS3h FP; NS3h binding to Cy5-dT15 DNA, fluorescence polarization; inhibition, % at 100 µM; hit rate 20% among 240;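 active means percent inhibition of 50% or more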
# SSB-DNA FP CB = counter-screen for HCV NS3 helicase inhibitors: E. coli SSB binding | shares compounds with HCV NS3h FP | E. coli SSB binding Cy5-dT15, fluorescence polarization | inhibition, % at 100 µM | hit rate 40% among 240 | AID 720486;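 active means inhibition of at least 50%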;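 further: displacers lower Cy5 polarization so higher inhibition means more SSB displaced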
# Target sequence (P0AGE0 whole entry, looked up): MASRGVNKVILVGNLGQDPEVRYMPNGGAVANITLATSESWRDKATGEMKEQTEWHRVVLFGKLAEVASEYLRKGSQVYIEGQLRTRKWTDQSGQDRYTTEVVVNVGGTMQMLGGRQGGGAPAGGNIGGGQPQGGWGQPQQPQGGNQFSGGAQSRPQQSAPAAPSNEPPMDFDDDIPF
# Cy5 SSB interf = Cy5 fluorescence interference in NS3h counter-screen; shares compounds with HCV NS3h FP; hit rate 8% among 240; Cy5-dT15/E. coli SSB fluorescence interference; actives lie on both sides; AID 720487; fluorescence interference ratio at 100 µM;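 active means fluorescence interference ratio at or above 1.2, signal boosting, or at or below 0.8, signal quenching; inactive means ratio between 0.8 and 1.2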;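 further: ratio of compound well signal to mean negative control signal so 1 means no effect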
# Cy5 interf conf = confirmation counter-screen for HCV NS3 helicase inhibitors: fluorescence interference; shares compounds with HCV NS3h FP; Cy5-dT15 DNA/NS3h fluorescence interference counterscreen; fluorescence interference ratio at 100 µM, hits read low; hit rate 44% among 240;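 active means fluorescence interference ratio at or below 0.8 quencher or at or above a set limitenhancer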;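 further: ratio of compound fluorescence to mean of negative controls so 1 means no interference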
# An asterisk follows results filed as active; . = not tested or not shown; + = active, no number. Most compounds without a hit are left out; they make up all but 7.6% or so of the library.
SMILES,HCV NS3h FP,Cy5 interf NS3h,NS3h confirm,SSB-DNA FP CB,Cy5 SSB interf,Cy5 interf conf
Cc1cc(C)cc(N2C(=O)NC(=O)/C(=C\c3ccc(O)c(Br)c3)C2=O)c1,38.4,0.991,8.7,23.5,0.956,0.749*
Cc1cc(C)c(C2=C(C#N)C(N)=C(C#N)C3=CCCCCC32)c(C)c1 (configuration not stated),18.5,0.898,.,.,.,.
COC(=O)c1cccc(N2C(=O)C=CC2=O)c1,46.1*,0.949,36.2,-1.9,0.975,0.73*
CC(C)(C)c1ccc(S(=O)(=O)Nc2ccc(Cl)cc2)cc1,8.0,0.895,.,.,.,.
C=CCOC(=O)C1=C(C)NC(C)=C(C(=O)OCC=C)C1c1cccc([N+](=O)[O-])c1,19.7,0.813,.,.,.,.
Cc1ccc(OCC(=O)Nc2cc(C)cc(C)c2)cc1,14.7,1.02,.,.,.,.
COc1cc([N+](=O)[O-])ccc1-c1ccc(/C=C2\C(=O)NC(=S)N(c3ccc(C)cc3)C2=O)o1,23.3,1.12,.,.,.,.
O=C(O)c1cc(-c2ccc(/C=C3/Sc4ccccc4C3=O)o2)ccc1O,110.1*,0.974,60.5*,102.4*,0.836,0.686*
O=C(Nc1nc(-c2ccc(Cl)cc2)cs1)c1cccs1,40.4,1.17,26.7,18.7,0.971,0.768*
CCc1c(C#N)c(N)nc(SCC(=O)c2cc3ccccc3oc2=O)c1C#N,29.9,1.09,-4.0,2.9,1,0.765*
NC(=O)SCC(=O)Nc1ccccc1Cl,7.7,0.997,.,.,.,.
CC(C)C(=O)NS(=O)(=O)c1ccc(NC(=O)C(F)(F)F)cc1,-6.3,1.07,.,.,.,.
CN(C)C(=O)c1ccc(Br)cc1,0.4,1.03,.,.,.,.
COC(=O)c1cccc(NC(=O)c2ccc[n+]([O-])c2)c1,4.0,1.05,.,.,.,.
COc1ccc2occ(C(=O)c3ccc(N)cc3)c2c1,39.6,1.08,6.6,18.7,0.872,0.85
C=CCn1c(NC(=O)c2ccc(Cl)cc2)nc2ccccc21,-6.3,1.01,.,.,.,.
O=C1C2C3C=CC(C3)C2C(=O)N1c1cccc(Oc2cccc(Oc3cccc(N4C(=O)C5C6C=CC(C6)C5C4=O)c3)c2)c1 (configuration not stated),-1.4,0.865,.,.,.,.
CC(C)CC(NC(=O)c1ccco1)C(=O)O (configuration not stated),2.9,1.05,.,.,.,.
NC(=O)N=Nc1c(O)[nH]c2ccccc12,12.4,0.846,.,.,.,.
Cc1ccsc1/C=C1\SC(=S)N(C2CCS(=O)(=O)C2)C1=O (configuration not stated),68.5*,1.33*,4.4,17.5,0.906,0.723*
COc1cccc(/C=N\NC(=O)c2cccc(N3CCCC3=O)c2)c1,5.5,1.16,.,.,.,.
O=c1c(-c2nc3ccccc3s2)coc2cc(OCc3ccc([N+](=O)[O-])cc3)ccc12,7.1,1.01,.,.,.,.
CCCOC(=O)c1ccc(NC(=O)c2cccc([N+](=O)[O-])c2)cc1,12.7,1.03,.,.,.,.
C/C(=N/NS(=O)(=O)c1ccc([N+](=O)[O-])cc1)c1ccc(NC(=O)c2ccco2)cc1,7.4,1.04,.,.,.,.
O=C1NC(=O)N(c2ccc(Cl)cc2)C(=O)/C1=C/c1ccc(-c2ccc(Cl)c(C(=O)O)c2)o1,67.2*,1.05,62.6*,76.9*,0.937,0.852
SMILES,HCV NS3h FP,Cy5 interf NS3h,NS3h confirm,SSB-DNA FP CB,Cy5 SSB interf,Cy5 interf conf
COc1ccccc1N1C(=O)NC(=O)/C(=C\c2ccc(O)c(O)c2)C1=O,43.5*,0.972,7.6,19.9,0.926,0.998
N#C/C(=C\c1ccc(-c2cc(Cl)ccc2Cl)o1)C(=O)Nc1cccc2cccnc12,7.7,1.07,.,.,.,.
O=C(CCCN1C(=O)/C(=C\c2cccs2)SC1=S)Nc1ccccc1O,8.0,0.972,.,.,.,.
O=C(Nc1ccc(Cl)cn1)c1ccc(-c2ccc([N+](=O)[O-])cc2)o1,-15.8,0.824,.,.,.,.
COc1cc2c(cc1NC(=O)c1cccc(I)c1)oc1ccccc12,8.8,0.975,.,.,.,.
COc1ccc(CN2CCN(S(C)(=O)=O)CC2)cc1OCc1ccccc1,5.0,1.04,.,.,.,.
O=C(Nc1ccc(Nc2ccccc2)cc1)c1cccc(I)c1,5.2,0.97,.,.,.,.
CCOc1ccc(N2C(=O)NC(=O)/C(=C\c3ccc(-c4ccc([N+](=O)[O-])cc4OC)o3)C2=O)cc1,22.2,1.01,.,.,.,.
CN(C)c1ccc(C(=O)N2CCN(c3ccccc3)CC2)cc1,-3.4,0.965,.,.,.,.
COc1ccc(OC)c(N2C(=O)NC(=O)C(=Cc3cccs3)C2=O)c1,95.3*,1.04,38.3,6.6,0.977,0.813
Cc1ccc2c(c1)C1C=CCC1C(C(=O)O)N2 (configuration not stated),93.5*,1.2*,75.3*,106.1*,1.41*,0.924
C=CCc1cccc2cc(C(=O)Nc3cccc4c3C(=O)c3ccccc3C4=O)c(=O)oc12,58.4*,0.942,-0.8,-3.2,1,1
Cc1ccnc(NS(=O)(=O)c2ccc(NC(=O)c3cccc(I)c3)cc2)n1,4.3,1.02,.,.,.,.
CCOc1ccc(N2C(=O)NC(=O)/C(=C\c3ccc(-c4ccccc4C(=O)O)o3)C2=O)cc1,67.0*,1.05,41.5,39.3,0.96,0.951
CCN(CC)CCN1C(=O)c2ccccc2NC1c1cccc(F)c1 (configuration not stated),41.3*,1.09,4.4,10.2,0.937,0.957
COc1ccc(OC)c(CN2CCN(Cc3ccc(OC)c(Br)c3)CC2)c1,-6.9,0.935,.,.,.,.
O=C1/C(=C/c2cccc3ccccc23)SC(=S)N1C1CCS(=O)(=O)C1 (configuration not stated),7.6,0.995,.,.,.,.
Cc1ccc(OCCOc2ccc(Br)cc2/C=C2/SC(=S)N(C)C2=O)cc1,31.7,1,.,.,.,.
O=C1NN(c2ccc(Cl)cc2)C(=O)/C1=C\c1ccc(-c2ccc(Cl)c(C(=O)O)c2)o1,52.1*,0.804*,36.2,28.4,0.968,0.916
CNCCOc1cc(C)nc(-c2ccccc2)n1,-7.2,1.04,.,.,.,.
COc1cc(N)ccc1-n1c(C)ccc1C,68.0*,0.703*,7.6,22.3,0.688*,0.614*
CC(=O)N(C)C1=C(Cl)C(=O)c2ccccc2C1=O,90.1*,0.85,84.8*,0.5,0.973,0.973
COc1ccc(N2C(=O)c3ccccc3NC2c2cccc(F)c2)cc1 (configuration not stated),5.5,0.995,.,.,.,.
C/C(=N\NC(=O)Nc1ccccc1)C1CC1,-2.3,1.02,.,.,.,.
O=C(O)c1cccc2c1NC(c1cccc3ccccc13)C1CC=CC21 (configuration not stated),49.8*,0.951,18.2,49.0,1.02,0.856
SMILES,HCV NS3h FP,Cy5 interf NS3h,NS3h confirm,SSB-DNA FP CB,Cy5 SSB interf,Cy5 interf conf
CC(=O)c1ccc(OC(=O)c2ccc([N+](=O)[O-])cc2)cc1,10.9,0.975,.,.,.,.
COC(=O)c1ccc(/C=C2\C(=O)NC(=O)N(c3ccc(Cl)cc3)C2=O)cc1,13.6,1.15,.,.,.,.
Cc1ccc2ccc(S(=O)(=O)n3nc(C)cc3C)cc2c1,6.7,1.01,.,.,.,.
CCOC(=O)C1CCN(C(=O)CC(c2ccccc2)c2ccccc2)CC1,12.7,0.999,.,.,.,.
CN(C)c1ccc(C(=O)Nc2ccc(S(N)(=O)=O)cc2)cc1,78.2*,0.836,57.3*,49.0,0.83,0.784*
C=CCN1C(=O)NC(=O)/C(=C/C=C/c2ccco2)C1=O,78.2*,1.32*,45.7,40.5,1.07,0.763*
